From PubChem BioAssay (NCI)
This is part of a sample that, as a whole, favours compounds with a hit. Of some 79,000 tested, about 15% had one in any assay. Activity calls are given as the source filed them. Cut-off read from the data, not from the text of the source: active = growth inhibition above about 70%; inactive = the rest.

Legend:
[1] = NCI Yeast Anticancer Drug Screen. Data for the rad50 strain (AID 155);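 note: 0% = growth of vehicle-only cultures of the same strain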; settings: S. cerevisiae rad50 strain growth inhibition; at 50.0 µM; stronger effect = higher value
How it was run: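 Yeast carrying a defined DNA repair defect were exposed to test compounds, and growth was compared with vehicle-treated controls to give percent inhibition.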

[2] = NCI Yeast Anticancer Drug Screen. Data for the mec2-1 strain (AID 157); settings: S. cerevisiae mec2-1 strain, at 50.0 µM, stronger effect = higher value
How it was run: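 Yeast mec2-1 mutant treated with compound. Readout: growth inhibition vs vehicle controls.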

[3] = NCI Yeast Anticancer Drug Screen. Data for the sgs1 mgt1 strain (AID 161);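 note: 0% = growth of cultures given vehicle only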; settings: S. cerevisiae sgs1 mgt1 strain, at 50.0 µM, stronger effect = higher value
How it was run: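 Mutant yeast exposed to compound; growth scored against vehicle-only wells.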

[4] = NCI Yeast Anticancer Drug Screen. Data for the cln2 rad14 strain (AID 165);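 note: 0% = growth equal to vehicle treated cultures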; settings: S. cerevisiae cln2 rad14 strain, at 50.0 µM, stronger effect = higher value
How it was run: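 cln2 rad14 yeast strain; compound exposure; growth inhibition read vs vehicle controls.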

[5] = NCI Yeast Anticancer Drug Screen. Data for the bub3 strain (AID 167); settings: S. cerevisiae bub3 mutant strain, at 50.0 µM, stronger effect = higher value
How it was run: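 Compounds were applied to a genetically altered yeast strain carrying a cell-cycle control defect. Growth inhibition was scored against vehicle-treated controls.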

[6] = NCI Yeast Anticancer Drug Screen. Data for the mlh1 rad18 strain (AID 175); settings: S. cerevisiae mlh1 rad18 strain growth inhibition; at 50.0 µM; stronger effect = higher value
How it was run: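 Yeast w/ defined DNA-repair lesions; compound exposure; growth vs vehicle controls → % inhibition.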

Measured: growth inhibition

O=C(Nc1ccc(Cl)c(Cl)c1)C(Cl)Cl
inactive: [1] 23.5% | [2] 15.1% | [3] 50.5% | [4] 30.2% | [5] 39.1% | [6] 10.3%

CCCCn1nnnc1N
inactive: [1] 3.45% | [2] 6.4% | [3] -8.2% | [4] 12% | [5] 17.8% | [6] 6.85%

COC(=O)C(/C(=N/N)C(=O)Nc1cc(Cl)ccc1Cl)c1nc2ccc([N+](=O)[O-])cc2[nH]c1=O (configuration not stated)
inactive: [1] -10.6% | [2] -13.3% | [3] 7.3% | [4] 10.5% | [5] 13.9% | [6] 15.6%

COc1cccc(/C=N\c2nc(-c3ccccc3Cl)cs2)c1O
inactive: [1] 44% | [2] 5.15% | [3] 32.4% | [4] 21.9% | [5] 39.6% | [6] 27.4%

CN(Cc1ccccc1)N=NCc1ccccc1
inactive: [1] 15.8% | [2] -15.8% | [3] -20.4% | [4] 3.35% | [5] 3.65% | [6] -9.7%

CC[N+](C)(CC)CC(O)C[N+]1(C)CC2CCCCC2C1 (configuration not stated)
inactive: [1] 13.1% | [2] -1.7% | [3] 6.2% | [4] -10.2% | [5] -4.65% | [6] 4.1%

CC[P+](C)(C)c1ccccc1
inactive: [1] 30.9% | [2] -0.8% | [3] 2.1% | [4] 7.55% | [5] 11.7% | [6] 2.75%

O=[N+]([O-])c1ccc(N2CCCC2)cc1
inactive: [1] 14.2% | [2] -8.05% | [3] -6.9% | [4] 0.8% | [5] 13.8% | [6] -16.7%

O=C1NNCc2c1sc1ccccc21
inactive: [1] 0.25% | [2] -4.15% | [3] -17.4% | [4] -41.3% | [5] -11.7% | [6] 4.6%

NC(=O)Cc1nc(O)cc(=O)[nH]1
inactive: [1] -8.45% | [2] -9.1% | [3] -8.3% | [4] -13.1% | [5] -1.9% | [6] -2.15%

COc1ccc(-c2nnc(-c3nsc4ccccc34)o2)cc1
inactive: [1] -12.8% | [2] -31.9% | [3] -21.5% | [4] -2.5% | [5] 18.5% | [6] -14.1%

ClC1(c2ccccc2)c2ccccc2C(Cl)(c2ccccc2)c2ccccc21 (configuration not stated)
inactive: [1] 17.9% | [2] 0.1% | [3] -6.7% | [4] -3.8% | [5] 12.2% | [6] 27.9%

COCn1cnc2c(F)ncnc21
inactive: [1] 3.85% | [2] -1.4% | [3] -5.1% | [4] -29.1% | [5] -11.2% | [6] -3.1%

CC(=O)Nc1ccc(/C=C/c2ccc(N=C=S)c(S(=O)(=O)O)c2)c(S(=O)(=O)O)c1
inactive: [1] 9.5% | [2] -4.4% | [3] -19% | [4] 10.1% | [5] 1.4% | [6] -13.5%

COc1ccc(CCNC(=S)NN)cc1OC
inactive: [1] -15.7% | [2] -23.6% | [3] -7.35% | [4] -23.5% | [5] -17% | [6] -28.7%

NNC(=O)Nc1ccccc1
inactive: [1] 3.8% | [2] 5.55% | [3] -0.5% | [4] -13.6% | [5] -2.4% | [6] -3.15%

C/C(CC(=O)Nc1ccc(Cl)c(Cl)c1)=N/NC(=O)C[n+]1ccccc1
inactive: [1] 16.8% | [2] 5.15% | [3] 7.45% | [4] -19.6% | [5] 5.85% | [6] 29.2%

COc1ccc2c(c1)C1(C)CCCC(C)C1=CC2=O (configuration not stated)
active: [1] 84% | [2] 78.3% | [3] 82.8% | [5] 87.8% | [6] 85%
inactive: [4] 28.1%

Cc1ccc(C2(C)CC[C@@H]3C[C@@]32C)c(O)c1 (some centres not stated)
active: [1] 91.2% | [2] 93.8% | [3] 93.5% | [4] 92.2% | [5] 92.7% | [6] 91.8%

CC1(C)OC2(CC1C1(C)C=CC(=O)O1)CC1(O)C(CCC34CC13C(=O)OC4c1ccoc1)O2 (configuration not stated)
inactive: [1] 17% | [2] 4.25% | [3] -10.3% | [4] 24.7% | [5] 14.9% | [6] 16.8%

COc1ccc(CCNC(=O)CC2CCN(Cc3ccccc3)CC2)cc1OC
inactive: [1] 3.65% | [2] 1.15% | [3] 5.2% | [4] -3.75% | [5] -3.45% | [6] -1.5%

CCOC(=O)Nc1ccc([N+](=O)[O-])c2c1C(=O)c1ccccc1-2
inactive: [1] -9.55% | [2] 2.9% | [3] -8.6% | [4] -10.7% | [5] -21.6% | [6] -19.5%

NC(=O)Nc1cccc(C(=O)O)c1C(=O)O
inactive: [1] -29.4% | [2] -13.2% | [3] -18.1% | [4] -33.6% | [5] -13.1% | [6] -28.4%

COc1ccc(C(=O)N=Nc2ccccc2)cc1
inactive: [1] 0.05% | [2] 0.7% | [3] -6.85% | [4] -49.9% | [5] 3.35% | [6] -13.1%

COc1ccc(COC(=O)Nc2cccc(Cl)c2C)cc1
inactive: [1] -1.2% | [2] 8.95% | [3] 14.8% | [4] -25.7% | [5] -8.85% | [6] -3.2%

COc1ccc(C2CC(=O)NC2=O)cc1OC (configuration not stated)
inactive: [1] 4.8% | [2] 17.4% | [3] -6.55% | [4] -12.2% | [5] 1.8% | [6] -5.65%

C=CCCCC1CCCNC1=O (configuration not stated)
inactive: [1] 5.05% | [2] 10.2% | [3] -8.2% | [4] 8.1% | [5] 4.05% | [6] 0.45%

COc1ccc(N2C(=O)c3c(C)ccc(C)c3C2=O)cc1
inactive: [1] -23.8% | [2] 6.4% | [3] 19.9% | [4] -0.5% | [5] -3.5% | [6] 5.15%

NC(=O)N1CCCCN1C(N)=O
inactive: [1] 9.9% | [2] -7.95% | [3] -1.6% | [4] -55% | [5] 6.75% | [6] -4.65%

CCOc1ccc(CC(=O)Nc2cc([N+](=O)[O-])ccc2NCCN(CC)CC)cc1
inactive: [1] -18.2% | [2] -10.4% | [3] -8.6% | [4] -53.8% | [5] 0.2% | [6] -3.85%

N/N=C/c1ccc2ccccc2n1
inactive: [1] -14.4% | [2] -12.6% | [3] -17.4% | [4] -1.75% | [5] 12.6% | [6] -19.6%

CC1(C)OC(=O)C(=Cc2ccc(C#N)cc2)C(=O)O1
inactive: [1] 19% | [2] 9.6% | [3] 15.4% | [4] 11.8% | [5] 28.6% | [6] 22.8%

CCOC(=O)c1ccncc1
inactive: [1] 23.6% | [2] -0.95% | [3] 21.7% | [4] -4.4% | [5] -1.5% | [6] 6.4%

NCCCOCCN1CCN(c2ccccc2)CC1
inactive: [1] -0.75% | [2] -27.2% | [3] 0.75% | [4] -39.5% | [5] 2.95% | [6] 7.25%

CC(C)(C)OC(=O)N1CCc2c(n(C/C=C/c3ccccc3)[nH]c2=O)C1
inactive: [1] -30.2% | [2] -14.3% | [3] -4.85% | [4] -0.3% | [5] 1.55% | [6] -19.4%

O=[N+]([O-])c1ccc(F)cc1
inactive: [1] -1.3% | [2] 5.25% | [3] 2.3% | [4] -17.4% | [5] 7.15% | [6] 4.75%

CS(=O)(=O)OCCCCCCCCCOS(C)(=O)=O
inactive: [1] -10.9% | [2] -26.1% | [3] -3.6% | [4] -0.05% | [5] -18.8% | [6] -12.3%

Nc1cccc(NC(=O)c2cccc(N)c2)c1
inactive: [1] 9.8% | [2] -4.75% | [3] 2.2% | [4] 10.4% | [5] 11.4% | [6] 18.1%

CCCCCCCCCCCCCCCCCC(=O)OCC(O)CO (configuration not stated)
inactive: [1] -2.85% | [2] -16.8% | [3] 2.85% | [4] 7.2% | [5] -0.45% | [6] 7%

CC1(C)C(=O)CCC2(C)C(OC(=O)c3ccc(C(=O)O)cc3)CCCC12 (configuration not stated)
inactive: [1] -2% | [2] 37.5% | [3] 30.1% | [4] -15.4% | [5] 20.2% | [6] 18.4%

O=C(c1ccc(Cl)cc1)c1cc([N+](=O)[O-])cc([N+](=O)[O-])c1
inactive: [1] -0.35% | [2] 3% | [3] -2.45% | [4] -49.6% | [5] 22.8% | [6] -8.75%

Cc1nn(C)c(C#N)c1[N+](=O)[O-]
inactive: [1] -7.05% | [2] -30.3% | [3] -36.3% | [4] 4.4% | [5] -16.2% | [6] 0.8%
